# a7 integrin act = qHTS for Activators of Integrin-Mediated Alleviation for Muscular Dystrophy. Potency, µM (doses to about 38.3 µM), hits mostly activators. AID 624291, 2012. 0.064% of 350,000 active. alpha7betagal myoblasts, beta-gal FDG fluorescence, 48 h; also: nearly all actives have a fitted effect of over 60% in size
#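 Alpha7betagal+/- myoblasts (passage 13) were plated 16-24 hr, then exposed to compounds (1:260 dilution of DMSO stock) for 48 hours at 37C. After MPER lysis, β-galactosidase reporter activity was read as FDG fluorescence (ex 480/em 540) after 30 minutes.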
# Nrf2 ARE act = qHTS of Nrf2 Activators | AID 624171, 2012 | 0.31% of 410,000 active | AREc32 ARE-luciferase reporter (MCF7-derived line), luminescence, 24 h | Potency, µM (top dose mostly 46.1 µM), most hits filed as activators; also: nearly all actives have a fitted effect of over 65% in size
#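 Luminescent ARE reporter assay in AREc32_Fluc cells: overnight plating at 37 deg C, 24 hr compound incubation, Steady-Glo added, 30 min RT before reading.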
# uPA surface inh = qHTS for Inhibitors of Cell Surface uPA Generation; cell surface uPA generation assay, qHTS; Potency, µM (highest dose often 38.3 µM), usual class: inhibitors; 0.31% of 330,000 active; active = well fitted inhibition curve with a large enough effect; inconclusive = small, poorly fitted or top-dose-only effect; inactive = no such curve, though single readings can be large or run the other way; tested in mouse RAW 264.7 cells; also: nearly all actives have a fitted effect of over 55% in size
# 12-LOX inh = Primary qHTS assay for inhibitors of human arachidonate 12S-lipoxygenase (ALOX12): Round 2. Polyunsaturated fatty acid lipoxygenase ALOX12 (Homo sapiens), P18054. purified 12hLO, xylenol orange hydroperoxide absorbance. Potency, µM (top dose mostly 108 µM), hits mostly inhibitors. 1.1% of 580,000 active. AID 1671190, 2021
# Target sequence (P18054 whole entry, looked up): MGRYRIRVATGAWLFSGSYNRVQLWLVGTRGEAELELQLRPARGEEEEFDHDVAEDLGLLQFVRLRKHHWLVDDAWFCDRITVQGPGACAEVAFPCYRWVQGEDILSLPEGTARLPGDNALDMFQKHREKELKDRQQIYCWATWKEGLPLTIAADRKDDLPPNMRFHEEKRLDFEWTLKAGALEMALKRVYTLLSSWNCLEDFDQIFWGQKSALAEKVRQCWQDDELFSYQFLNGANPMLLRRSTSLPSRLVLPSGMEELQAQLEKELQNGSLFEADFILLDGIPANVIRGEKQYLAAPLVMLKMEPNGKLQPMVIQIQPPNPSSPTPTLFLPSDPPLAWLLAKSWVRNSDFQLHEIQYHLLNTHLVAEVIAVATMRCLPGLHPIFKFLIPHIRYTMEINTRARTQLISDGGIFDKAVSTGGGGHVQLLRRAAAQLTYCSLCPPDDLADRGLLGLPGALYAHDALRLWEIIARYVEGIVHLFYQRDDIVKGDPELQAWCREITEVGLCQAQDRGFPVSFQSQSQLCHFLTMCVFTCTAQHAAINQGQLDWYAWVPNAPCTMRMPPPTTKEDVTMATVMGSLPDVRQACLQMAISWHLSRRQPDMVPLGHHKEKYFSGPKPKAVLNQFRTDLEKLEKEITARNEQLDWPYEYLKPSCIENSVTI
#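 Purified human 12hLO at 150 nM in 25 mM Hepes, 0.01% Triton X-100, pH 7.0, preincubated 15 min at room temperature with compound. Reaction started with 40 uM arachidonic acid, 30 min at room temperature. Hydroperoxide measured by Fe-xylenol orange, 573/405 nm absorbance ratio.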
# IL-2 act = qHTS of IL-2 Activators; 0.065% of 360,000 active; activation, % (series mostly up to about 46 µM); IL-2 activation reporter assay, cell-based qHTS; stimulated with anti-CD3/CD4/CD28 beads; in transgenic mouse T cells; in the data active = activation above about 50%; inconclusive = mostly about 30% to 49%
#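 Quantitative HTS in unstimulated transgenic mouse T cells, with memory T cells as non-tolerant control and PMA/ionomycin as tolerance-bypass control. Compound pretreatment lasted 60 minutes before 18 h bead stimulation; EGFP/DsRed fluorescence read.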
# Hits are given with their value; i = inactive; ? = inconclusive; nt = no result shown; [ ] = remark or other dose. This is a sample that favours compounds with a hit; in the whole collection about 1.5% have one here. Unless noted, calls follow the shape of the dose curve; as a rule, active = well fitted curve in the direction sought with a large enough effect; inconclusive = small, poorly fitted or top-dose-only effect, or another doubt; inactive = no such curve, though single readings can be large; an effect the other way counts as inactive or inconclusive.
SMILES,a7 integrin act,Nrf2 ARE act,uPA surface inh,12-LOX inh,IL-2 act
O=C(O)c1cccc(NC(=S)NC(=O)c2ccc(-c3ccc(Cl)cc3)o2)c1,i,i,i,12.6µM,i
COc1cccc(Nc2nc(-c3ccccc3)no2)c1,nt,nt,nt,40µM,nt
C=CCOc1ccc(/C(O)=C2\C(=O)C(=O)N(CCOC)C2c2cccnc2)cc1 (configuration not stated),i,i,i,40µM,i
COc1nc2ccccc2cc1-c1noc(-c2ccccc2)n1,nt,nt,nt,i,nt
CC[C@H](C)C(=O)O[C@H]1CCC=C2C=C[C@H](C)[C@H](CC[C@@H]3C[C@@H](O)CC(=O)O3)[C@H]21,nt,i,1.3µM,?,i
c1csc(-c2nnc(N3CCOCC3)c3ccccc23)c1,i,i,i,i,i
Cc1nc(C(=O)Nc2nc(C(C)(C)C)cs2)nn1-c1ccc(Cl)cc1,nt,nt,nt,i,nt
Cn1cc(/C=C/c2cc[n+](C)cc2)c2cc(Cl)ccc21,i,i,i,i,103.7
CCCCN(CCCC)C(=O)c1ccc(N)cc1,nt,nt,nt,15.8µM,nt
O=C(O)c1ccc(-n2cc(-c3cc4ccccc4oc3=O)[nH]c2=S)cc1,i,i,i,31.6µM,i
CCCCNC(=O)Cc1csc2nc(C)c(-c3cc(C)n(-c4cccc(Cl)c4)n3)c(=O)n12,nt,nt,nt,39.8µM,nt
c1ccc(CNCc2ccc(-c3ccccc3)o2)cc1,nt,nt,nt,i,nt
CC(=O)c1ccc(CC(=O)O)s1,nt,nt,nt,i,nt
CCC(C(=O)N1CCC(c2n[nH]c(=O)n2Cc2ccc(OC)cc2)CC1)c1ccccc1 (configuration not stated),nt,nt,nt,35.5µM,nt
CC(C)c1nc2sc3c(=O)[nH]c(=S)[nH]c3c2c2c1CCCC2,i,i,i,25.1µM,i
COc1ccc(NC(=O)CCc2c[nH]c3ccccc23)c(OC)c1,nt,nt,nt,i,nt
CC1=C(C(=O)Nc2ccc(F)c(F)c2)C(c2ccccc2F)NC(=S)N1 (configuration not stated),nt,nt,nt,i,nt
COc1ccc(-c2cn3ccccc3n2)cc1OC,i,11µM,nt,?,i
Cc1cn(CC(=O)N2C[C@@H](C)[C@](O)(C(C)C)C2)c(=O)[nH]c1=O,nt,nt,nt,i,nt
O=C1NC2c3c(Cl)sc(Cl)c3C(=O)C2O1 (configuration not stated),i,15.8µM,i,39.8µM,i
Cc1sc(NC(=O)c2cccs2)c(C(N)=O)c1C,i,10µM,i,?,i
Cn1cc(/C=C/c2cc[n+](C)cc2)c2cc(F)ccc21,i,i,i,nt,205.6
O=C(c1ccccc1)c1c2c(cc3sc4ccccc4[n+]13)-c1cccc3cccc-2c13,i,i,i,31.6µM,i
Cc1[nH]cnc1C(=O)N1CCOc2c(O)cc(-c3csc4ccccc34)cc2C1,nt,nt,nt,i,nt
O=C(Nc1nc(-c2ccccn2)cs1)c1ccc(Cl)s1,i,i,?,i,i
SMILES,a7 integrin act,Nrf2 ARE act,uPA surface inh,12-LOX inh,IL-2 act
Cc1cc(OCCN2CC(C)OC(C)C2)ccc1[N+](=O)[O-] (configuration not stated),i,i,i,?,i
COc1ccccc1C=NNc1ccc([N+](=O)[O-])cn1,i,i,i,i,73
O=[N+]([O-])c1ccc2oc(-c3ccccc3)nc2c1,i,?,i,i,i
O=C1NC2(CN(C(=O)c3ccccc3F)C2)Oc2ccccc21,nt,nt,nt,i,nt
Cc1ccc(C(=O)Nc2nc(-c3ccccn3)cs2)s1,i,i,4.47µM,i,i
CCN1C=C(C(=O)O)C(C)=NS1(=O)=O,nt,nt,nt,i,nt
CC1C(=O)NN=C1C(=O)N/N=C\C(Br)=C\c1ccccc1 (configuration not stated),i,11.2µM,i,i,i
O=C(c1ccccc1)N1CCC(c2nn(-c3ccc(Cl)cc3)c(=O)[nH]2)CC1,nt,nt,nt,35µM,nt
O=C(COC(=O)c1ccc(O)cc1O)c1ccc(Cl)cc1,i,i,i,44.7µM,i
CNC(=S)N/N=C/c1cn(CCOc2cccc(OC)c2)c2ccccc12,i,i,i,35µM,i
CCc1nnc(NC(=O)c2cc(-c3ccc(C)o3)nc3ccccc23)s1,i,i,i,6.3µM,i
Cc1noc(C)c1CC(=O)NC1CCCc2c1[nH]c1ccccc21 (configuration not stated),nt,nt,nt,i,nt
CCn1c(C)cc(C(=O)CSc2nc3cc([N+](=O)[O-])ccc3o2)c1C,nt,nt,nt,i,nt
CC(/C=N/n1c(-c2cccnc2)n[nH]c1=S)=C\c1ccccc1,i,i,i,i,i
CCC(=O)N1CCN(c2nc3c(s2)CC(C(=O)NCc2ccccc2)CC3)CC1 (configuration not stated),nt,nt,nt,i,nt
c1ccc(-c2nc(-c3ccco3)n3ccccc23)cc1,i,11.2µM,i,?,i
COCCN1C(=O)CCc2cc(NC(=O)CC(C)C)ccc21,nt,nt,nt,i,nt
COc1ccccc1OCCNC(=O)c1cc(=O)c2ccccc2o1,nt,nt,nt,i,nt
CCOc1cc(C2NN=C(c3ccccc3)S2)ccc1OCc1ccccc1Cl (configuration not stated),i,?,i,?,i
c1ccc(-c2nnc(NN=C3CCCC3)c3ccccc23)cc1,nt,nt,nt,i,nt
CCc1cccc(C)c1NC(=O)c1cccc(N(C)C)c1,i,i,i,22.4µM,i
c1csc(-c2nnc(N3CCCCCC3)c3ccccc23)c1,i,13µM,i,?,i
Cc1ccc2c(Cl)c(Cc3ccccc3)c(=S)[nH]c2n1,i,i,i,31.6µM,i
Cc1ccc(CN2CCN(Cc3c[nH]c4ccccc34)CC2)cc1,nt,nt,nt,i,nt
COc1ccc(CCC(=O)N2c3ccccc3CC2c2nc(C3CC3)no2)cc1 (configuration not stated),nt,nt,nt,i,nt
SMILES,a7 integrin act,Nrf2 ARE act,uPA surface inh,12-LOX inh,IL-2 act
COc1cccc(C(=O)Nc2ccc3c(cc2=O)[C@@H](NC(C)=O)CCc2cc(OC)c(OC)c(OC)c2-3)c1,i,i,10µM,nt,i
COc1ccc(S(=O)(=O)Nc2cc3c(cc2NCc2ccccc2)n(C)c(=O)n3C)cc1,nt,11µM,nt,i,nt
COc1ccccc1CNc1nc(-c2ccccc2)cs1,nt,nt,nt,14µM,nt
CC(=O)c1c(C)oc2ccc(NS(=O)(=O)c3ccc4ccccc4c3)cc12,nt,nt,nt,i,nt
CCOc1[nH]c(/N=C/c2ccco2)c(C#N)c1C#N,i,i,i,17.8µM,i
Cc1ccccc1-c1cc(=O)c2ccccc2o1,i,i,?,i,i
Cc1ccc(C(=O)O)cc1-c1ccc(/C=C2\SC(=O)N(CC(=O)Nc3ccccc3)C2=O)o1,i,i,i,?,i
Cn1c(=O)c(Oc2ccc(F)cc2F)cc2cnc(NC3CCOCC3)nc21,nt,nt,nt,17µM,nt
Cn1cc([C@@H](NC(=O)c2cccc3c2NCCC3)C2CC(O)C2)cn1 (some centres not stated),nt,nt,nt,i,nt
C=CCN1C(=O)[C@H]2CCC=C[C@H]2[C@@H]1c1cccc(C)c1,i,i,i,?,i
Cc1nn2c(c1-c1cccnc1N1CCOCC1)N(CCC(C)C)CCC2,nt,nt,nt,18µM,nt
Cn1c(=O)c2c(ncn2Cc2nc(-c3ccccc3)no2)n(C)c1=O,nt,nt,nt,i,nt
